Most compounds without a hit are left out; they make up all but 8.8% or so of the library.
HT1080 IDH1KD tx = qHTS for induction of synthetic lethality in tumor cells producing 2HG: qHTS for the HT-1080-IDH1KD cell line; HT-1080 IDH1 knockdown viability, ATP luminescence, 48 h; Potency, µM (top dose mostly 46.1 µM), actives largely listed as cytotoxic; 2% of 360,000 active
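Assay cells: HT-1080 with IDH1 knockdown, 750 per well, RPMI/5% FBS. Exposure: 48 h at 37 °C following 2 h pre-incubation. Read: CellTiter-Glo luminescence; fitted concentration-response, curve class assigned.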
KB-V1 cytotox = qHTS assay for MDR1-selective chemotherapeutics: Primary screen using the drug-selected MDR subline cells KB-V1; KB-V1 MDR cells viability, CellTiter-Glo, 72 h; AID 1347076, 2019; Potency, µM (series often up to 46.1 µM), hits mostly cytotoxic; 3.4% of 400,000 active; further: nearly all actives have a fitted effect of over 60% in size
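Readout: CellTiter-Glo luminescence, 10 min after addition. Cells: KB-V1 MDR subline, 72 h at 37 degrees C with compound. Analysis: corrected, normalized data fitted to concentration-effect curves.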
HT1080-NT tox = qHTS for induction of synthetic lethality in tumor cells producing 2HG: qHTS for the HT-1080-NT fibrosarcoma cell line | 1.6% of 360,000 active | HT-1080-NT fibrosarcoma viability, CellTiter-Glo ATP luminescence, 48 h | Potency, µM (series often up to 46.1 µM), most hits filed as cytotoxic;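 further: NT is the 2HG producing partner of a matched IDH1 knockdown line; nearly all actives have a fitted effect of over 55% in size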
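Compounds were tested in concentration-response format on HT-1080-NT cells for 48 hours at 37 degrees C. Cell viability came from CellTiter-Glo luminescence; curves were classified by r2, response magnitude and activity.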
KB-3-1 tox = qHTS assay for MDR1-selective chemotherapeutics: Primary screen using the parental adenocarcinoma cell KB-3-1; KB-3-1 viability, CellTiter-Glo ATP luminescence, 72 h; Potency, µM (doses to about 46.1 µM), most hits filed as cytotoxic; 1.4% of 400,000 active; further: nearly all actives have a fitted effect of over 60% in size
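Parental KB-3-1 adenocarcinoma cells in phenol-red-free DMEM with 10% FBS were pin-treated with compounds at several concentrations, incubated 72 h at 37 °C, and viability read by CellTiter-Glo luminescence; concentration-effect curves were fitted after normalization.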
IL-1B inflam inh = qHTS for Inhibitors of Inflammasome Signaling: IL-1-beta AlphaLISA Primary Screen | THP-1 LPS/ATP IL-1B secretion, AlphaLISA, 16 h; active compounds read low | activity change, % at 57.5 µM | 4.7% of 360,000 active; in the data active means activity change below about -50%; inconclusive means mostly about -30% to -49%
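Secreted IL-1B measured by AlphaLISA bead assay after 16 h compound exposure of THP-1 cells; compounds (final up to 57.5 uM) added 1 h before LPS (250 ng/mL) and ATP (1.25 mM) stimulation; lower signal means less secretion.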
Of the large screens only hits and unclear results are named; the others gave an inactive call. Unless noted, the call rests on the fitted dose curve; in most records, active means well fitted curve in the direction sought with a large enough effect; inconclusive means small, poorly fitted or top-dose-only effect, or another doubt; inactive means no such curve, though single readings can be large; an effect the other way counts as inactive or inconclusive.

O=C(CSc1ncnc2ccccc12)Nc1cccc(S(=O)(=O)N2CCCC2)c1	none
COc1ccc(S(=O)(=O)NC(=O)C2(C)CCN2C(=O)C2CC2)cc1 (stereo unspecified)	none
N#C/C(=C\c1cccc(NC(=O)c2ccccc2Cl)c1)C(=O)NCCc1ccccc1	HT1080 IDH1KD tx inconclusive, HT1080-NT tox inconclusive, KB-3-1 tox inconclusive, IL-1B inflam inh -101.1
CCC(=NCCc1c(C)[nH]c2ccccc12)C1=C(O)CC(c2ccccc2)CC1=O (stereo unspecified)	HT1080 IDH1KD tx 8.2µM, KB-V1 cytotox 3.7µM, HT1080-NT tox inconclusive, KB-3-1 tox 4.6µM, IL-1B inflam inh inconclusive
COc1ccccc1CC(=O)Nc1ccc([N+](=O)[O-])cc1O	HT1080 IDH1KD tx inconclusive, KB-V1 cytotox inconclusive, HT1080-NT tox inconclusive, KB-3-1 tox inconclusive, IL-1B inflam inh -63.3
Cc1ccc(S(=O)(=O)Nc2cccc(C(=O)NCC(c3ccco3)N3CCCCC3)c2)cc1F (stereo unspecified)	KB-V1 cytotox inconclusive, IL-1B inflam inh -66.1
NCC(c1ccccc1)(c1ccccc1)c1ccccc1	HT1080 IDH1KD tx inconclusive, KB-V1 cytotox 21µM, HT1080-NT tox inconclusive, KB-3-1 tox inconclusive
CCOc1ccccc1-n1c(SCC(=O)N2CCCc3ccccc32)nnc1-c1cccnc1	KB-V1 cytotox 7.3µM
C=CCNC(=O)/C(C#N)=C/c1ccc(C(=O)O)cc1	none
COc1ccc(C(=O)NCC(c2cccnc2)N2CCN(c3ccccc3)CC2)cc1OC (stereo unspecified)	KB-3-1 tox 5.17µM
O=C(NN=C1CCCCCC1)c1cccs1	none
COc1ccc2c(c1)[n+](=O)c(C(C)=O)c(C)n2[O-]	none
CCCOc1ccc(-c2cc(C(F)(F)F)c(C#N)c(SCC(=O)O)n2)cc1	IL-1B inflam inh -71.0
CCc1nc(N2CCN(C(C)=O)CC2)c2c3c(sc2n1)CC(C(C)(C)C)CC3 (stereo unspecified)	none
CCCN(C(=O)c1cn(C)c(=O)c2cc(OC)c(OC)cc12)c1ccc(CC)cc1	none (no result: HT1080 IDH1KD tx, HT1080-NT tox, IL-1B inflam inh)
CNCCCC1Sc2ccccc2Oc2ccccc21 (stereo unspecified)	HT1080 IDH1KD tx inconclusive, KB-V1 cytotox inconclusive, HT1080-NT tox inconclusive, KB-3-1 tox inconclusive, IL-1B inflam inh -73
Cc1ccoc1C(=O)NCCNc1ccc(Cl)cc1[N+](=O)[O-]	IL-1B inflam inh -59
COC(=O)c1c(NC(=O)CN2C(=O)c3ccccc3C2=O)sc(Cc2ccc3c(c2)OCO3)c1C	none
CSCC[C@H](NC(=O)OC(C)(C)C)c1nnc(SCc2cccc(F)c2)o1	none
COc1ccc(NC(=O)CSc2ncc(-c3ccc(F)cc3)n2Cc2ccco2)cc1	HT1080 IDH1KD tx inconclusive, HT1080-NT tox inconclusive, IL-1B inflam inh -62
COc1cc2c(c(OC)c1OC)C(c1ccccc1C)CC(=O)O2 (stereo unspecified)	none
COc1ccccc1N1CCN(C(c2cccs2)C(C)NC(=O)c2cccnc2)CC1 (stereo unspecified)	none
C=C(C)CNC(=S)N/N=C(\C)c1ccc(-n2ccnc2)cc1	KB-V1 cytotox 15µM
O=C(Nc1cc(C(F)(F)F)ccc1N1CCOCC1)c1ccncc1	none
COc1ccc2cc3cc(C(=O)NCCCN4CCC(C)CC4)oc3nc2c1	KB-3-1 tox inconclusive, IL-1B inflam inh -83
O=C(Nc1ccc(N2CCOCC2)cc1N1CCOCC1)c1ccc(F)cc1	none
O=C1CC(C(=O)Nc2ccc(Cl)cc2[N+](=O)[O-])C2(CCCCC2)O1 (stereo unspecified)	KB-V1 cytotox 15µM
Cc1ccc(C)c(N2CCN(C(=O)c3cc(S(=O)(=O)N4CCCCC4)cn3C)CC2)c1	KB-V1 cytotox inconclusive (no result: HT1080 IDH1KD tx, HT1080-NT tox, IL-1B inflam inh)
Nc1c(C(=O)Nc2nc3ccccc3s2)sc2nc(-c3cccs3)ccc12	HT1080 IDH1KD tx 18µM, HT1080-NT tox inconclusive, KB-3-1 tox 8.2µM, IL-1B inflam inh -114
Cc1cc[n+](C2CCCCC2)c2ccccc12	none (no result: HT1080 IDH1KD tx, HT1080-NT tox, IL-1B inflam inh)
O=C(NCCNC(=O)c1ccc(-c2ccc(Cl)c(Cl)c2)o1)c1cnccn1	HT1080 IDH1KD tx inconclusive, KB-V1 cytotox inconclusive, IL-1B inflam inh -73.6
COc1ccc(N2CCCC2)c(NC(=O)c2ccc([N+](=O)[O-])o2)c1	KB-V1 cytotox inconclusive, KB-3-1 tox inconclusive, IL-1B inflam inh -71
CCC(=O)Nc1ccc(N/C(N)=N/c2nc(C)cc(C)n2)cc1	IL-1B inflam inh inconclusive
CCOC(=O)Cc1csc(NC(=O)c2csc(C)c2)n1	KB-V1 cytotox 16µM
CC(C)(C)c1ccc(C(=O)NNc2ncnc3c2cnn3-c2ccc(Cl)cc2)cc1	none (no result: HT1080 IDH1KD tx, HT1080-NT tox, IL-1B inflam inh)
CCOC(=O)[C@]12CCCC=C1N(Cc1ccccc1)C(=O)[C@H](CC(=O)N1CCCCCC1)C2	KB-V1 cytotox inconclusive
CCC(C)c1ccccc1N1CC(C(=O)N(C)CC(=O)Nc2cccc(F)c2)CC1=O (stereo unspecified)	IL-1B inflam inh -61
CON(c1nc(Cl)nc(N(C)C)n1)S(=O)(=O)c1ccc(C)cc1	HT1080 IDH1KD tx inconclusive, IL-1B inflam inh -63
COC(=O)N1[C@H](C)C=C[C@]1(Cc1ccccc1)C(=O)OC	KB-V1 cytotox inconclusive
Cc1[nH]c2ccccc2c1/C=N/NC(=O)CNC(=O)c1ccc2c(c1)OCCO2	none
O=C(Nc1ccc2ccccc2c1)C(c1ccc(C(F)(F)F)cc1)n1c(=O)c(-c2cc3ccccc3[nH]2)nc2ccccc21 (stereo unspecified)	HT1080 IDH1KD tx 16.4µM, HT1080-NT tox inconclusive
COc1ccccc1CNCC(O)(c1ccc(Cl)cc1)c1ccc(Cl)cc1	HT1080 IDH1KD tx 11µM, KB-V1 cytotox inconclusive, HT1080-NT tox 13µM, IL-1B inflam inh inconclusive
COc1ccc(-c2onc3ccc(Br)cc23)cc1	none
COc1ccc(Cn2cc(CN3CC(N4CCN(Cc5ccccc5F)CC4)CS3(=O)=O)nn2)cc1 (stereo unspecified)	HT1080 IDH1KD tx 23µM
O=C(Nc1csc(Cc2c(Cl)cccc2Cl)n1)NN1CCOCC1	IL-1B inflam inh -84.2
CCCCn1c(=O)[nH]c(=O)c2c1nc(-c1ccccc1F)n2Cc1ccccc1OC	KB-V1 cytotox inconclusive, KB-3-1 tox inconclusive

From PubChem BioAssay
